High-throughput results as filed in PubChem BioAssay.
CYP2C19 act = human CYP2C19 activators, primary screen, biochemical, luminescence; Cytochrome P450 2C19 (Homo sapiens), P33261; recombinant CYP2C19, luciferin-H EGE luminescence; stronger effect = higher value; 0 = fully inhibited enzyme, 1 = untreated enzyme; activation factor at 5 µM; 96,000 tested, under 10 active; AID 1025, 2008;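 active = activation factor of at least 2 at 5 µM in the primary screen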;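 also: 0 = wells with 2.5 mM tranylcypromine and 1 = vehicle-only wells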
CYP2C9 act = human CYP2C9 activators, primary screen, biochemical, luminescence | activation factor at 5 µM | recombinant CYP2C9, luciferin-H conversion; stronger effect = higher value; factor 1 = untreated enzyme, 0 = blocked | 96,000 tested, 1.4% active;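 active = activation factor of 2 or more for CYP2C9 at a 5 µM dose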;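 also: 0 = sulfaphenazole-blocked wells and 1 = vehicle-only wells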
Target sequence (P11712 whole entry, looked up): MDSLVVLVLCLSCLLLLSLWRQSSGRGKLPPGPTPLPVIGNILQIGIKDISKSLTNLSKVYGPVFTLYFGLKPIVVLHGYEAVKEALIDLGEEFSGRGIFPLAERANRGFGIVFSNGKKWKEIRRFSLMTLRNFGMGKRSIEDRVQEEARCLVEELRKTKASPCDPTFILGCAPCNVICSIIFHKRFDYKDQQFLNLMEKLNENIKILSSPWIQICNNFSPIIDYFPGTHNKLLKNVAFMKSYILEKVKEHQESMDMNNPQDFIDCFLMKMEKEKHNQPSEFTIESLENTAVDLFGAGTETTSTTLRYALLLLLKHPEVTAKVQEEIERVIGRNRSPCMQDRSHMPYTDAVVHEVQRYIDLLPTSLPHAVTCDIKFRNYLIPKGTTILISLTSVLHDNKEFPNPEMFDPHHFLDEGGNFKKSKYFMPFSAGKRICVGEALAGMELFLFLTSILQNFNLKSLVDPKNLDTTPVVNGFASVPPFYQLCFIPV
CYP2C19 inhib = blockers of cytochrome P450 2C19 activity – biochemical, luminescence, ADME assay, primary screen; inhibition, % at 5 µM; P33261; CYP2C19 Supersomes, luciferin-H EGE luminescence, 30 min; 96,000 tested, 21% active;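 active = CYP2C19 inhibition above a set limit at 5 µM in the primary screen, cut at about 50% in these data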;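 also: plate controls were negative control wells for no effect and 2.5 mM tranylcypromine positive control for full effect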
CYP2C9 inh = blockers of cytochrome P450 2C9 activity – biochemical, luminescence, ADME assay, primary screen. P11712. CYP2C9 Supersomes, luciferin-H conversion. inhibition, % at 5 µM. 96,000 tested, 20% active. AID 777, 2007;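 active = blocking of liver enzyme CYP2C9 beyond about 50% at 5 µM, limit read from the data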
Measles CPE = compounds protecting cells from measles virus cytopathic effect, primary screen, measles RdRp inhibitor project, single point, MLSMR library, absorbance; 140,000 tested, 1.5% active; Measles virus-infected cells, CPE protection; protection (pct of control), % at 4 µM; AID 841, 2007; in the data active = protection mostly above about 24%, no sharp cut-off; inactive = mostly below about 26%
Starred values were filed as active, the others as inactive. Hits are enriched below; roughly 22% of the tested compounds scored in any of these assays.

CCN(CC)c1ccc2cc(C(C)=O)c(=O)oc2c1 was read as CYP2C19 act 0.9, CYP2C9 act 1.1, CYP2C19 inhib 12.0, CYP2C9 inh -10.1 and Measles CPE 43.4*.
`O=C(CCSCc1ccc(Cl)cc1)NCCC1=CCCCC1` gave Measles CPE 14.2.
For O=C(CN1CCC(n2nnc3ccccc32)CC1)Nc1ccc2c(c1)CCC2 the results were CYP2C19 act 0.3, CYP2C9 act 0.4, CYP2C19 inhib 67.5*, CYP2C9 inh 62.0* and Measles CPE 1.5.
`CC1(C)C2CCC1(CS(=O)(=O)N1CCOCC1)C(=O)C2` (configuration not stated) gave CYP2C19 act 1, CYP2C9 act 1.4, CYP2C19 inhib 0.4, CYP2C9 inh -35.9 and Measles CPE 5.0.
Cc1cc(NC(=O)CN2CCC(n3nnc4cc(C(F)(F)F)ccc43)CC2)no1 was read as CYP2C19 act 0.2, CYP2C9 act 0.1, CYP2C19 inhib 77.5*, CYP2C9 inh 85.9* and Measles CPE 23.5.
Screening CC(C)(C(N)=O)N1CCN(c2ncc(C(F)(F)F)cc2Cl)CC1 returned CYP2C19 act 0.5, CYP2C9 act 0.9, CYP2C19 inhib 49.4, CYP2C9 inh 12.8 and Measles CPE 2.5.
CN(C)S(=O)(=O)c1cccc(NC(=O)COc2cccc(C#N)c2)c1 was read as Measles CPE 2.1.
Screening COC(=O)C1=C(C)OC(N)=C(C#N)C1c1ccccc1F (configuration not stated) returned CYP2C19 act 0.4, CYP2C9 act 0.8, CYP2C19 inhib 64.4*, CYP2C9 inh 16.3 and Measles CPE 3.9.
Screening O=C(Nc1cccc(-c2csc(-c3ccccc3)n2)c1)c1cccs1 returned CYP2C19 act 0.5, CYP2C9 act 0.1, CYP2C19 inhib 50.6*, CYP2C9 inh 91.4* and Measles CPE 18.2.
CC(C)NC(=O)CN(Cc1ccccc1)S(=O)(=O)c1ccccc1 was read as CYP2C19 act 0.6, CYP2C9 act 0.6, CYP2C19 inhib 40.3, CYP2C9 inh 43.6 and Measles CPE 4.6.
For COCCn1nnnc1C(c1ccc(OC)cc1OC)N1CCN(c2ccccc2F)CC1 (configuration not stated) the results were CYP2C19 act 0.7, CYP2C9 act 0.8, CYP2C19 inhib 30.1, CYP2C9 inh 19.4 and Measles CPE 10.6.
For COC(=O)c1c(-c2ccc(Br)cc2)csc1NC(=O)Cc1ccc(OC)c(OC)c1 the results were CYP2C19 act 0.7, CYP2C9 act 0.4, CYP2C19 inhib 30.6, CYP2C9 inh 63.2* and Measles CPE 20.8.
COc1cccc(Cn2nnc(C(=O)Nc3cc(C)ccc3OC)c2N)c1 was read as CYP2C19 act 0.9, CYP2C9 act 1.3, CYP2C19 inhib 13.9, CYP2C9 inh -26.1 and Measles CPE 7.0.
COc1ccccc1C1Nc2cccc3cccc(c23)N1 was read as CYP2C19 act 0.3, CYP2C9 act 0.6, CYP2C19 inhib 70.5*, CYP2C9 inh 44.6 and Measles CPE 6.5.
CCOc1cccc(C(=O)Nc2cc(-c3nn4c(C)nnc4s3)ccc2C)c1 was read as CYP2C19 act 1.1, CYP2C9 act 0.8, CYP2C19 inhib -9.4, CYP2C9 inh 21.5 and Measles CPE 9.2.
For CCOC(=O)C1CCN(c2nc3ccccc3nc2C(C#N)C(=O)OCCOC)CC1 (configuration not stated) the results were CYP2C19 act 0.3, CYP2C9 act 0.5, CYP2C19 inhib 66.2*, CYP2C9 inh 49.9 and Measles CPE 16.3.
`CN(C)S(=O)(=O)c1ccc(NS(=O)(=O)/C=C/c2ccccc2)cc1` gave CYP2C19 act 0.3, CYP2C9 act 0.1, CYP2C19 inhib 69.9*, CYP2C9 inh 90.9* and Measles CPE 44.1*.
For COC(=O)c1c(C(=O)OC)c(-c2ccccc2)n2c1CS(=O)(=O)C2 the results were CYP2C19 act 0.8, CYP2C9 act 0.8, CYP2C19 inhib 15.5, CYP2C9 inh 17.3 and Measles CPE 8.0.
CCCCCC(=O)NC(=S)Nc1ccc(N2CCCCC2)c(Cl)c1 was read as CYP2C19 act 1, CYP2C9 act 0.9, CYP2C19 inhib 2.4, CYP2C9 inh 13.7 and Measles CPE 10.0.
`O=[N+]([O-])c1cccnc1N1CCC(c2cc(-c3ccc(Cl)cc3Cl)n[nH]2)CC1` gave CYP2C19 act 0.6, CYP2C9 act 0.1, CYP2C19 inhib 37.0, CYP2C9 inh 85.3* and Measles CPE 6.9.
Screening Cc1cc2c(N3CCCCC3C)ncnc2s1 (configuration not stated) returned CYP2C19 act 1, CYP2C9 act 0.9, CYP2C19 inhib 3.9, CYP2C9 inh 5.8 and Measles CPE 27.7.
Screening CC(=O)c1c(C)[nH]c(C(=O)CSc2nc3ccccc3c(=O)n2CCCN2CCOCC2)c1C returned CYP2C19 act 0.3, CYP2C9 act 0.3, CYP2C19 inhib 68.8*, CYP2C9 inh 65.6* and Measles CPE 4.8.
`Cc1noc(/C=C/N(C)C)c1S(=O)(=O)N1CCc2ccccc21` gave CYP2C19 act 0.3, CYP2C9 act 0.5, CYP2C19 inhib 66.6*, CYP2C9 inh 48.1 and Measles CPE 22.1.
`CC1(C)CC(=O)C2=C(C1)NC(=O)CC2c1cc(F)ccc1F` (configuration not stated) gave CYP2C19 act 1.2, CYP2C9 act 1.2, CYP2C19 inhib -16.7, CYP2C9 inh -23.9 and Measles CPE 28.0.
Cc1nc2cc(-c3ccc(Cl)cc3)nn2c(C)c1CCC(=O)NCc1ccco1 was read as CYP2C19 act 0.2, CYP2C9 act 0.8, CYP2C19 inhib 79.1*, CYP2C9 inh 19.7 and Measles CPE 6.9.
`COc1cc(C2NC(=O)CS2)cc(OC)c1OC` (configuration not stated) gave Measles CPE 23.4.
Screening COc1ccc(/C=N/NS(=O)(=O)c2ccccc2)cc1OS(=O)(=O)c1ccc(C)cc1 returned CYP2C19 act 0.5, CYP2C9 act 0.1, CYP2C19 inhib 52.0*, CYP2C9 inh 92.7* and Measles CPE 25.9.
Screening CC(C)(C)n1nc2c(c1NC(=O)COc1ccc(Cl)cc1)CSC2 returned CYP2C19 act 0.3, CYP2C9 act 0.1, CYP2C19 inhib 66.9*, CYP2C9 inh 86.1* and Measles CPE 4.4.
Screening CCCCOC(=O)Nc1nnc(CCc2ccccc2)s1 returned CYP2C19 act 0.7, CYP2C9 act 0.7, CYP2C19 inhib 26.7, CYP2C9 inh 34.2 and Measles CPE 50.5*.
`COc1cccc(NS(=O)(=O)c2ccc3c(c2)CCCN3C(C)=O)c1` gave CYP2C19 act 0, CYP2C9 act 0.4, CYP2C19 inhib 95.6*, CYP2C9 inh 56.2* and Measles CPE 14.7.
For CCOc1cccc(SCc2noc(C(=O)NCCOC)c2C(=O)O)c1 the results were CYP2C19 act 0.9, CYP2C9 act 0.6, CYP2C19 inhib 5.7, CYP2C9 inh 37.1 and Measles CPE 6.0.
Screening NS(=O)(=O)c1ccc(CCNc2ncnc3c2c(-c2ccccc2)cn3-c2ccc(F)cc2)cc1 returned CYP2C19 act 0.8, CYP2C9 act 0.4, CYP2C19 inhib 23.1, CYP2C9 inh 56.9* and Measles CPE 17.1.
Screening N#Cc1nc(COc2ccc(Br)cc2)oc1NCCN1CCOCC1 returned CYP2C19 act 0.8, CYP2C9 act 0.9, CYP2C19 inhib 21.5, CYP2C9 inh 10.9 and Measles CPE 6.8.
`C[C@@H]1C(=O)O[C@@H]2CC34[C@H]5C[C@@H](C(C)(C)C)C36[C@H](OC(=O)[C@@H]6O)OC4(C(=O)O5)[C@@]12O` (some centres not stated) gave Measles CPE 15.7.
`Cc1oc(C)c2c(=O)ccc3c(c12)OC(N)=C(C#N)C3c1ccccc1Cl` (configuration not stated) gave CYP2C19 act 0.8, CYP2C9 act 0.5, CYP2C19 inhib 21.6, CYP2C9 inh 53.1* and Measles CPE 6.2.
